Results filed as inconclusive are left out. Activity calls are given as the source filed them. Unless noted, calls follow the shape of the dose curve; as a rule, active = well fitted curve in the direction sought with a large enough effect; inconclusive = small, poorly fitted or top-dose-only effect, or another doubt; inactive = no such curve, though single readings can be large; an effect the other way counts as inactive or inconclusive.
Key:
[1] = P-glycoprotein substrates identified in KB-3-1 adenocarcinoma cell line, qHTS therapeutic library screen (AID 1346986); also: nearly all actives have a fitted effect of over 60% in size;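 also: potency is read from the fitted curve at half-maximal effect; potency is for cytotoxicity meaning loss of cell viability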
How it was run: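 Cells seeded 500/well in DMEM/10% FCS; compounds pinned in dose-response; 72 h incubation; CellTiter-Glo added, 5 min, luminescence. KB-8-5-11 run ±tariquidar to test reversal of P-gp resistance.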

[2] = P-glycoprotein substrates identified in KB-8-5-11 adenocarcinoma cell line, qHTS therapeutic library screen (AID 1346987); also: nearly all actives have a fitted effect of over 65% in size; also: potency is read from the fitted curve at half-maximal effect
How it was run: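 Steps: plate 500 KB-8-5-11 cells/well in DMEM + 10% FCS (colchicine removed); pin compounds in dose-response; incubate 72 h, 37 degree C, 5% CO2; add CellTiter-Glo, 5 min; read luminescence.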

[3] = Natriuretic polypeptide receptor (hNpr1) antagonism - Pilot counterscreen GloSensor control cell line (AID 1347045; calls by dose curve; also: potency is read from the fitted curve at half-maximal effect)
How it was run: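 Luminescence was read before and 20 min after adding 50 uM SNP, which stimulates soluble guanylyl cyclase. The HEK293 cells expressing the GloSensor cGMP sensor had been preloaded with 2% reagent for 2 h and treated with compound.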

[4] = molecular target: Atrial natriuretic peptide receptor 1 (Homo sapiens) (UniProt P16066); test: Natriuretic polypeptide receptor (hNpr1) antagonism - Pilot screen (AID 1347049; calls by dose curve;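 also: agonist-evoked cGMP luminescence read 20 min after hNppA addition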; also: potency is read from the fitted curve at half-maximal effect)
How it was run: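 Readout is cGMP-driven firefly luciferase luminescence in HEK293 cells carrying hNpr1 and a PDE5-domain GloSensor, read before and 20 min after 0.1 nM hNppA stimulation. Cells had 2% substrate reagent for 2 h and test compound for 30 min.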

[5] = molecular target: Atrial natriuretic peptide receptor 2 (Homo sapiens) (UniProt P20594); test: Natriuretic polypeptide receptor (hNpr2) antagonism - Pilot subtype selectivity assay (AID 1347050; calls by dose curve; also: potency is read from the fitted curve at half-maximal effect)
How it was run: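 Pilot selectivity screen against hNpr2: HEK293 cGMP-sensor cells are treated with LOPAC1280 compounds, then with hNppC peptide at 1 nM final. The cGMP-driven luminescence change over 20 min at room temperature is the read-out.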

[6] = NS1 protein of Zika virus - qHTS assay to identify small molecule inhibitors in human HEK 293 cells (AID 1347053); also: series mostly up to about 46 µM; nearly all actives have a fitted effect of over 55% in size
How it was run: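 Inhibition of NS1 expression was scored in HEK 293 cells given compound 1 h ahead of MR766 virus (MOI = 0.5). Following 24 h at 37 C, two anti-NS1 antibodies generated a TR-FRET signal, scaled between uninfected and infected controls.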

[7] = molecular target: T1, Tyrosine-protein phosphatase non-receptor type substrate 1 (Homo sapiens) + Leukocyte surface antigen CD47 (Homo sapiens) (UniProt P78324+Q08722); test: CD47-SIRPalpha protein protein interaction - LANCE assay qHTS validation (AID 1347057; active = well fitted curve in the direction sought with a large enough effect in the signal ratio, with a control signal flat, not every such curve was filed as active; the % refers to the signal ratio; also: series mostly up to about 38 µM)
How it was run: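 First, His-tagged CD47 and Eu-labelled anti-His antibody met the compound for 30 min; next, site-specifically biotinylated SIRPalpha was added for 30 min; finally streptavidin-APC was added before reading the TR-FRET ratio.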

[8] = molecular target: T1, Tyrosine-protein phosphatase non-receptor type substrate 1 (Homo sapiens) + Leukocyte surface antigen CD47 (Homo sapiens); test: CD47-SIRPalpha protein protein interaction - Alpha assay qHTS validation (AID 1347059);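 also: bead proximity luminescence from CD47 binding SIRPalpha after compound preincubation with SIRPalpha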
How it was run: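 Binding is measured by AlphaScreen proximity: Ni-NTA acceptor beads capture His-CD47, streptavidin donor beads capture biotin-SIRPalpha. Each of three additions (SIRPalpha with compound, CD47, beads) incubates 30 min at room temperature protected from light.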

[9] = molecular target: Parathyroid hormone/parathyroid hormone-related peptide receptor (Homo sapiens) (UniProt Q03431); test: qHTS for PTHR1 Agonists: Optimization Screen against the NCGC LOPAC library (AID 1347079);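 also: GloSensor cAMP luminescence in HEK-293 GP2 cells expressing human PTHR1 with IBMX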
How it was run: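 Agonist readout: GloSensor cAMP luminescence, read after 15 min at room temperature. HEK-293-derived GP2 line carries PTHR1; compounds tested as a titration for 1 hr at 37C in presence of IBMX. M-PTH (1-15) served as control.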

[10] = qHTS for Inhibitors of the Functional Ribonucleoprotein Complex (vRNP) of Lassa (LASV) Arenavirus: LASV Primary Screen - GLuc reporter signal (AID 1347082; calls by dose curve; tested in HEK293 reporter line; also: nearly all actives have a fitted effect of over 60% in size; also: potency is read from the fitted curve at half-maximal effect)
[11] = qHTS for Inhibitors of the Functional Ribonucleoprotein Complex (vRNP) of Lassa (LASV) Arenavirus: Viability assay - alamar blue signal for LASV Primary Screen (AID 1347083; calls by dose curve; tested in HEK293 reporter line; also: nearly all actives have a fitted effect of over 80% in size; also: potency is read from the fitted curve at half-maximal effect)
[12] = qHTS for Inhibitors of the Functional Ribonucleoprotein Complex (vRNP) of Lymphocytic Choriomeningitis Arenaviruses (LCMV): Viability assay - alamar blue signal for LCMV Primary Screen (AID 1347085; calls by dose curve; tested in HEK293 reporter line; also: nearly all actives have a fitted effect of over 80% in size; also: potency is read from the fitted curve at half-maximal effect)
[13] = molecular target: Nucleoprotein (Lymphocytic choriomeningitis virus (strain Armstrong)) (UniProt P09992); test: qHTS for Inhibitors of the Functional Ribonucleoprotein Complex (vRNP) of Lymphocytic Choriomeningitis Arenaviruses (LCMV): LCMV Primary Screen - GLuc reporter signal (AID 1347086; calls by dose curve; also: nearly all actives have a fitted effect of over 70% in size; also: potency is read from the fitted curve at half-maximal effect)
[14] = qHTS of pediatric cancer cell lines to identify multiple opportunities for drug repurposing: Primary screen for TC32 cells (AID 1347089); also: nearly all actives have a fitted effect of over 60% in size; also: potency is read from the fitted curve at half-maximal effect
How it was run: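 In the primary qHTS, MIPE compounds were tested at 11 concentrations (0.78 nM to 46 µM) and NPC compounds at 8 (0.59 nM to 46 µM) on TC32 cells for 48 h. CellTiter-Glo luminescence gave viability.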

[15] = qHTS of pediatric cancer cell lines to identify multiple opportunities for drug repurposing: Primary screen for DAOY cells (AID 1347090); also: nearly all actives have a fitted effect of over 55% in size; also: potency is read from the fitted curve at half-maximal effect
How it was run: (§1)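 Cell viability, CellTiter-Glo luminescence; 500-1,000 cells/well, 8- or 11-point titration, 48 h compound exposure at 37 degrees C, 5% CO2. Controls: DMSO neutral, bortezomib 2.3 µM final as positive.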

[16] = qHTS of pediatric cancer cell lines to identify multiple opportunities for drug repurposing: Primary screen for SJ-GBM2 cells (AID 1347091); also: potency is read from the fitted curve at half-maximal effect
How it was run: as §1

[17] = qHTS of pediatric cancer cell lines to identify multiple opportunities for drug repurposing: Primary screen for A673 cells (AID 1347092); also: nearly all actives have a fitted effect of over 45% in size; also: potency is read from the fitted curve at half-maximal effect
How it was run: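 48 h compound exposure, A673, 500-1,000 cells/well, 37 degrees C/5% CO2. MIPE: 11-point, 0.78 nM-46 µM; NPC: 8-point, 0.59 nM-46 µM (final). Readout CellTiter-Glo luminescence after 15 min RT.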

[18] = Identifying Small Molecule Inhibitors of Pancreatic Cancer Stem Cells (A278, Adherent) (AID 1259361); also: nearly all actives have a fitted effect of over 35% in size
How it was run: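 Adherent (2D) versus sphere (3D) formats; spheres generated 14 d in SCM beforehand. Compound transferred by pin tool after 4 h, 48 h incubation, CellTiter-Glo endpoint.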

[19] = Identifying Small Molecule Inhibitors of Pancreatic Cancer Stem Cells (Panc1, Adherent) (AID 1259362); details: Potency: viability; also: potency is read from the fitted curve at half-maximal effect
How it was run: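 After a 4 h attachment period, compounds were pinned into wells and cultures held 48 h under standard incubator conditions. Viability was then measured as CellTiter-Glo luminescence following 10 min at room temperature.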

[20] = molecular target: T1, Tyrosine-protein phosphatase non-receptor type substrate 1 (Homo sapiens) + Leukocyte surface antigen CD47 (Homo sapiens); test: CD47-SIRPalpha protein protein interaction - HTRF assay qHTS validation (AID 1347058; active = well fitted curve in the direction sought with a large enough effect in the signal ratio, not every such curve was filed as active; the % refers to the signal ratio;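 also: recombinant soluble extracellular CD47 with His tag and biotinylated SIRPalpha domains; series mostly up to about 38 µM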)
How it was run: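 TR-FRET read (Ch1/Ch2 ratio) of soluble extracellular CD47 and Avi-biotinylated SIRPalpha domains in PBS pH 7.4 with 0.05% IGEPAL; 7-point compound titration. Sequential 30 min room-temperature steps; non-biotinylated SIRPalpha as control inhibitor.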

Sequence of Atrial natriuretic peptide receptor 2 (Homo sapiens) (P20594 whole entry, looked up): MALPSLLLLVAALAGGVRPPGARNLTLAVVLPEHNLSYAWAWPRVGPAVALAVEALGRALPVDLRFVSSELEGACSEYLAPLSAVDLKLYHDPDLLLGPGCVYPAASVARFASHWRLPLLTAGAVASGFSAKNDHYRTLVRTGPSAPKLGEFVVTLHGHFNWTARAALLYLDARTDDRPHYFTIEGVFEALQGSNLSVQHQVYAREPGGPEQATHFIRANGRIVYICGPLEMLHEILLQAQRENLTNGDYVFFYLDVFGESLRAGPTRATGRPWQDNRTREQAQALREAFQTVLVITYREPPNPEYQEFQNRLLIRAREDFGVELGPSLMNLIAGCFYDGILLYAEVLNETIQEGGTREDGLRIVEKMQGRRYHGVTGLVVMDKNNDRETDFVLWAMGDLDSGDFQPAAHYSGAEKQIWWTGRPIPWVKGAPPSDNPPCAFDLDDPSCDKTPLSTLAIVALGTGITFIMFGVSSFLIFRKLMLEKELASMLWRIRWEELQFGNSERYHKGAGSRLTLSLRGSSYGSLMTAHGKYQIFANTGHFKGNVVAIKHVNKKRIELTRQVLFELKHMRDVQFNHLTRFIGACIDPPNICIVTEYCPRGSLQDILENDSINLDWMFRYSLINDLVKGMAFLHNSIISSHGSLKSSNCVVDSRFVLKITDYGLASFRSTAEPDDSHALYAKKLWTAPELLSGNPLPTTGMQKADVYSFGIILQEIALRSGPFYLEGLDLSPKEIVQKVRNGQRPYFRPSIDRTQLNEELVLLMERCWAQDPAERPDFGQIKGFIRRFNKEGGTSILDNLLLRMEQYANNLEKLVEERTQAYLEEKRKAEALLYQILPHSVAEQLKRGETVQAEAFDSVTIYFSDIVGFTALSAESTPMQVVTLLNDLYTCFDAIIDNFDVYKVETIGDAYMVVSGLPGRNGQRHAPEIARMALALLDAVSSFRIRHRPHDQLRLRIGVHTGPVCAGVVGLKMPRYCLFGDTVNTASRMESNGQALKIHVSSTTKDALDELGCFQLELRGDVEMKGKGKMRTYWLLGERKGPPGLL
Sequence of Nucleoprotein (Lymphocytic choriomeningitis virus (strain Armstrong)) (P09992 whole entry, looked up): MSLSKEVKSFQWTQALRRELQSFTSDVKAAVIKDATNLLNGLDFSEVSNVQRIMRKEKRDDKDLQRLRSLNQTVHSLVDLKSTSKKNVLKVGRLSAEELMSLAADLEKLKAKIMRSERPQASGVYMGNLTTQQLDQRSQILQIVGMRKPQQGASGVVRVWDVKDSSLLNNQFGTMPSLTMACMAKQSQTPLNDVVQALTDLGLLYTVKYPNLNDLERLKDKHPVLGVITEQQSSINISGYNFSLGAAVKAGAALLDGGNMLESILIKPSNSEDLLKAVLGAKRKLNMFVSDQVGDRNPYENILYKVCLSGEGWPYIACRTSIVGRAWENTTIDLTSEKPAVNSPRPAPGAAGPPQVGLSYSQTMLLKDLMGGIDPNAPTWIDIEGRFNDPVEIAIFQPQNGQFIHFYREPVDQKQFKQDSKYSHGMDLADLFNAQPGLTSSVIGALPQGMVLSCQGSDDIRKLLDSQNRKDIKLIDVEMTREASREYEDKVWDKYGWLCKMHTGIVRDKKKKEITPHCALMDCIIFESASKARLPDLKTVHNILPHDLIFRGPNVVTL
Sequence of Atrial natriuretic peptide receptor 1 (Homo sapiens) (P16066 whole entry, looked up): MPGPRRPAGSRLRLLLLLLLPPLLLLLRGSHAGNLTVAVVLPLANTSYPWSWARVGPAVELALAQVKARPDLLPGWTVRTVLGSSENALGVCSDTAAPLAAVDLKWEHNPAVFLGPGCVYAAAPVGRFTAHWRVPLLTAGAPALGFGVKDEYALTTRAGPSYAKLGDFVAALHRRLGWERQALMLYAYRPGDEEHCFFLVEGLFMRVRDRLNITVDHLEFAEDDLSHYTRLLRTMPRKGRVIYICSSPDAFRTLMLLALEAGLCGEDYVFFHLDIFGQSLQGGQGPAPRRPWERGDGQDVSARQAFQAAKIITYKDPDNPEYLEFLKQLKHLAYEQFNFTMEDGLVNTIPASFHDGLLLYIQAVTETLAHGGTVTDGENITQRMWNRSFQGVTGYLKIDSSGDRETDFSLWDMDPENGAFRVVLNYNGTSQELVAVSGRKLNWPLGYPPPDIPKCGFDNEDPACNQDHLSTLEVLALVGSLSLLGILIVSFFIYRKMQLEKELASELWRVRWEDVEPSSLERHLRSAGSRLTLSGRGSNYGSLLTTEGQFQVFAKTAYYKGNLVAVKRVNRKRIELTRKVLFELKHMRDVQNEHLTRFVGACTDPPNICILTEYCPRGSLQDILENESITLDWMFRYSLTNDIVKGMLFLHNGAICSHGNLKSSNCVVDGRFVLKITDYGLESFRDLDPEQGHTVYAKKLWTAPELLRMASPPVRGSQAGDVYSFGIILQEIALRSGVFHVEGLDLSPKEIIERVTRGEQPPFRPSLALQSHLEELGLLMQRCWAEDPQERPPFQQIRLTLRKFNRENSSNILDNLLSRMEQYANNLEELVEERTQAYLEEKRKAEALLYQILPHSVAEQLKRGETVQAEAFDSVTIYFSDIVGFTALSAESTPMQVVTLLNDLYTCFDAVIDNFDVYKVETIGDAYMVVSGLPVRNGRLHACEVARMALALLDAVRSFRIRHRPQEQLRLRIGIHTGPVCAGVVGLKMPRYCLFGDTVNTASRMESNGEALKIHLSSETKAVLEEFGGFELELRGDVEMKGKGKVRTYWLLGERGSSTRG
Sequence of Parathyroid hormone/parathyroid hormone-related peptide receptor (Homo sapiens) (Q03431 whole entry, looked up): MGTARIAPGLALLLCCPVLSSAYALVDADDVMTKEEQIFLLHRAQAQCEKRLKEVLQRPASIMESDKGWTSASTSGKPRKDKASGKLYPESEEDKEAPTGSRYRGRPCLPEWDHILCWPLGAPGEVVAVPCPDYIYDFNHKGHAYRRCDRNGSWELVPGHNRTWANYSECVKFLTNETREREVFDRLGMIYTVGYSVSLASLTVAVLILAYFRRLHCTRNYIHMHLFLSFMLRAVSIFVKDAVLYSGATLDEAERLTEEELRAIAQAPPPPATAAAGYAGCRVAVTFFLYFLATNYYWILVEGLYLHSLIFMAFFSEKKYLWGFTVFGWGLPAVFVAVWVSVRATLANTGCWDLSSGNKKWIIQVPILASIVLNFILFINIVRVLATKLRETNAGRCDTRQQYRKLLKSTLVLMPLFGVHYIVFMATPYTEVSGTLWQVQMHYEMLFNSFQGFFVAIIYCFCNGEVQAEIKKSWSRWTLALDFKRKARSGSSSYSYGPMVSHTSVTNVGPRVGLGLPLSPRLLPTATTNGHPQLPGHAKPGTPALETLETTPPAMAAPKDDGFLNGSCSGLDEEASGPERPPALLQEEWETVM
T1 sequence (P78324 whole entry, looked up): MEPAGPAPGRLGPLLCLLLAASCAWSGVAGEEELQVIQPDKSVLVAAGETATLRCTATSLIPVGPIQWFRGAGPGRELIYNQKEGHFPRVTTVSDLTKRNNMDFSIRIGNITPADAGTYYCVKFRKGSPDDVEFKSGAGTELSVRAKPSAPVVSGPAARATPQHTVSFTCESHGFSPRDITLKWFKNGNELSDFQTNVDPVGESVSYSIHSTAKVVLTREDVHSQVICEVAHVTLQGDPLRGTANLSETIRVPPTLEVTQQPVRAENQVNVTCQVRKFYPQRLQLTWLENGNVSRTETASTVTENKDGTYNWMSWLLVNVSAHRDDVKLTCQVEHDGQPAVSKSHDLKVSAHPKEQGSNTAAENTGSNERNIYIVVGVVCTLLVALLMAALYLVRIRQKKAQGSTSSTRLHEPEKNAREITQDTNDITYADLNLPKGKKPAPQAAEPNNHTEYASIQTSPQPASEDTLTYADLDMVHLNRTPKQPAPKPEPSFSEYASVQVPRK
T1 sequence (Q08722 whole entry, looked up): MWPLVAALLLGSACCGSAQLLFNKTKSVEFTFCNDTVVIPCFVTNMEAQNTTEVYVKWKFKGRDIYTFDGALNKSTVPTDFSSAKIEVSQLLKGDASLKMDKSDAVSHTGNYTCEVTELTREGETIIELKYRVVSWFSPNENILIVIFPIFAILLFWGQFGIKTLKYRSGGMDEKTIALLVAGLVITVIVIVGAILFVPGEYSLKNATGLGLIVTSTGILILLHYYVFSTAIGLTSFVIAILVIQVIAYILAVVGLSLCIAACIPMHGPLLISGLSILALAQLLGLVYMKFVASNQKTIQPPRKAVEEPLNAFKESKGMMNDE

Oc1ccc2c3c1O[C@H]1c4[nH]c5c(c4C[C@@]4(O)[C@@H](C2)N(CC2CC2)CC[C@]314)C[C@@]1(O)[C@H]2Cc3ccc(O)c4c3[C@@]1(CCN2CC1CC1)[C@H]5O4
inactive: Potency [1] | Potency [2] | Potency [3] | Potency [4] | Potency [5] | Potency [6] | outcome [7] | Potency [8] | outcome [9] | Potency [10] | Potency [11] | Potency [12] | Potency [13] | Potency [14] | Potency [15] | Potency [16] | Potency [17]

CC(C)[C@]12O[C@H]1[C@@H]1O[C@]13[C@]1(O[C@H]1C[C@H]1C4=C(CC[C@@]13C)C(=O)OC4)[C@@H]2O
active: IC50 (viability decrease) [18] 0.0066 µM | Potency [2] 0.0206 µM

C=CCON=C(C[C@H]1O[C@@H]2O[C@]3(C)CC[C@@H]4[C@H](C)CC[C@@H]([C@H]1C)[C@@]24OO3)[C@H]1O[C@@H]2O[C@]3(C)CC[C@H]4[C@H](C)CC[C@@H]([C@@H]1C)[C@@]24OO3
active: IC50 (viability decrease) [18] 0.0526 µM | Potency [19] 0.0662 µM | Potency [2] 16.6 µM | Potency [16] 0.372 µM

COC(=O)[C@@H](N)CCCN=C(N)N[N+](=O)[O-]
inactive: Potency [2] | Potency [3] | Potency [4] | Potency [5] | Potency [6] | outcome [7] | outcome [20] | Potency [8] | outcome [9] | Potency [13] | Potency [14] | Potency [16]

O=C(N[C@H]1CN2CCC1CC2)c1ccc(Cl)cc1
active: Potency [15] 18.7 µM | Potency [17] 5.9 µM
inactive: Potency [1] | Potency [2] | Potency [3] | Potency [4] | Potency [5] | Potency [6] | outcome [7] | outcome [20] | Potency [8] | outcome [9] | Potency [10] | Potency [12] | Potency [13] | Potency [14] | Potency [16]

c1ccc(CCCN2CCN(CCOC(c3ccccc3)c3ccccc3)CC2)cc1
active: Potency [2] 18.7 µM | Potency [3] 26.1 µM | Potency [15] 29.6 µM | Potency [17] 23.5 µM
inactive: Potency [4] | Potency [5] | Potency [6] | outcome [7] | outcome [20] | Potency [8] | outcome [9] | Potency [10] | Potency [11] | Potency [12] | Potency [13] | Potency [14]

CC(O)=C(C#N)C(=O)Nc1cc(Br)ccc1Br
inactive: Potency [1] | Potency [2] | Potency [6] | Potency [10] | Potency [11] | Potency [12] | Potency [13] | Potency [14] | Potency [15] | Potency [17]

COC1=C[C@@H]2[C@@H]3Cc4ccc(OC)c(O)c4[C@]2(CCN3C)CC1=O
inactive: Potency [1] | Potency [2] | Potency [6] | Potency [14]
active: Potency [10] 19.3 µM | Potency [11] 19.3 µM | Potency [12] 21.7 µM | Potency [13] 6.11 µM | Potency [17] 1.48 µM

CC(C)(C)c1cc(C=C(C#N)C#N)cc(Br)c1O
inactive: Potency [10] | Potency [11] | Potency [14]
active: Potency [1] 20.6 µM | Potency [16] 2.64 µM

CCN1C[C@]2(OC(=O)c3ccccc3NC(C)=O)CC[C@H](OC)[C@@]34[C@H]5CC6[C@@H](OC)C[C@](O)(C(C[C@@H]23)[C@@H]14)[C@@]5(O)[C@@H]6OC
inactive: Potency [1] | Potency [2] | Potency [6] | Potency [10] | Potency [11] | Potency [12] | Potency [13] | Potency [14] | Potency [15] | Potency [16] | Potency [17]

O=C(NCC1CCOCC1)c1cnc(Nc2ccc(Cl)cc2Cl)nc1C(F)(F)F
active: Potency [15] 18.7 µM | Potency [17] 18.7 µM
inactive: Potency [1] | Potency [2] | Potency [6] | Potency [10] | Potency [11] | Potency [12] | Potency [13] | Potency [14]

CCCN1CCO[C@@H]2c3cc(O)ccc3OC[C@@H]21
inactive: Potency [1] | Potency [2] | Potency [6] | Potency [10] | Potency [11] | Potency [12] | Potency [13] | Potency [14] | Potency [15]

COc1ccc2c(c[n+](C)c3c4cc5c(cc4ccc23)OCO5)c1OC
inactive: outcome [7] | Potency [8] | outcome [9] | Potency [13]
active: IC50 (viability decrease) [18] 16.6 µM | Potency [19] 6.62 µM | Potency [3] 13.1 µM | Potency [4] 16.9 µM | Potency [5] 14.7 µM | Potency [15] 23.5 µM | Potency [16] 11.8 µM | Potency [17] 3.72 µM

NC1CC1c1ccccc1 (stereo not drawn)
inactive: Potency [2] | Potency [3] | Potency [4] | Potency [5] | Potency [6] | outcome [7] | outcome [20] | Potency [8] | outcome [9] | Potency [10] | Potency [11] | Potency [12] | Potency [13] | Potency [14] | Potency [15] | Potency [16] | Potency [17]

c1ccc2c(CN3CCNCC3)cccc2c1
inactive: Potency [1] | Potency [2] | Potency [6] | Potency [10] | Potency [11] | Potency [12] | Potency [13] | Potency [14] | Potency [15] | Potency [16] | Potency [17]

Cc1ccccc1-n1c(Cn2ncc3c(N)ncnc32)nc2cccc(C)c2c1=O
active: Potency [11] 0.485 µM | Potency [12] 0.137 µM | Potency [13] 0.193 µM | Potency [14] 7.39 µM | Potency [15] 0.0935 µM | Potency [16] 0.0074 µM
inactive: Potency [1] | Potency [2] | Potency [6]

C[C@@H]1[C@H](O)[C@@H](C)C=CC=CCCC=CC=CC=CC=C[C@H](O[C@H]2O[C@@H](C)[C@H](O)[C@@H](N)[C@@H]2O)CC2O[C@](O)(C[C@@H](O)[C@H](O)CC[C@@H](O)C[C@@H](O)C[C@@H](O)CC(=O)O[C@H]1C)C[C@H](O)[C@H]2C(=O)O
inactive: Potency [1] | Potency [2] | Potency [6] | Potency [10] | Potency [11] | Potency [12] | Potency [13] | Potency [14] | Potency [15] | Potency [16] | Potency [17]

CC1=NN=C(c2ccc(N)cc2)c2cc3c(cc2C1)OCO3
inactive: Potency [1] | Potency [2] | Potency [3] | Potency [4] | Potency [5] | Potency [6] | outcome [7] | outcome [20] | Potency [8] | outcome [9] | Potency [10] | Potency [11] | Potency [12] | Potency [13] | Potency [14] | Potency [15] | Potency [16] | Potency [17]

CCNC(=O)CC1N=C(c2ccc(Cl)cc2)c2cc(OC)ccc2-n2c(C)nnc21 (stereo not drawn)
active: Potency [11] 7.69 µM | Potency [12] 1.53 µM | Potency [13] 2.43 µM | Potency [17] 2.96 µM
inactive: Potency [1] | Potency [2] | Potency [6] | Potency [14]
